# Records with an inconclusive call do not appear. Unmarked numbers belong to inactive results. Activity calls are given as the source filed them. Calls come from the whole dose curve; as a rule, active = well fitted inhibition curve with a large enough effect in the repeat runs; inconclusive = weak or mixed curves; inactive = flat fitted curve, though single readings scatter.
# Assay: qHTS assay to identify small molecule HDAC inhibitors (AID 1259364); note: nearly all actives have a fitted effect of over 45% in size; for activity change, negative = inhibition: top concentration of the series differs between compounds
# Conditions: HCT-116 HDAC-Glo I/II luminescence, 2 h; series mostly up to 92.4 µM; activity change, negative = inhibition: at the top concentration
# Excerpt: U.S. Tox21 Program National Center for Advancing Translational Sciences [NCATS] NIH Chemical Genomics Center [NCGC] U.S. Environmental Protection Agency [EPA] National Institutes of Environmental Health Sciences [NIEHS] National Toxicology Program [NTP] U.S. Food and Drug Administration [FDA] Tox21 Assay Overview: Histone deacetylases (HDACs) are a group of epigenetic enzymes that regulate gene expression by histone deacetylation. HDACs are capable of introducing epigenetic modifications and such aberrations contribute to the onset and progression of several human diseases, thus making HDACs a popular therapeutic target. For identifying endogenous class I/II HDAC inhibitors a homogenous, luminogenic HDAC I/II cell based assay was used to measure the relative activity of class I and II HDACs from cells. Wild type HCT-116 cells were used to screen Tox21 libraries for identifying class I/II HDAC inhibitors.
# Tox21 Assay Protocol Summary: HCT-116 cells were dispensed at 1,500 per well in 5uL of culture medium into white solid bottom 1536-well plates (Greiner Bio-One, Monroe, NC) using a Multidrop Combi (Thermo Scientific, Waltham, MA) dispenser. The assay plates were incubated at 37 C and 5% CO2 for an overnight, and then 23nL of compounds dissolved in DMSO and positive control were transferred using a Pintool station (Wako, San Diego, CA). The assay plates were incubated at 37C and 5% CO2 for 2hr. After compound treatment, 4uL of HDAC-Glo reagent (Promega Corporation, Madison, WI) was added to each well of the assay plates using Flying Reagent Dispenser (FRD, Aurora Discovery, San Diego, CA) and incubated the assay plates at room temperature for 30min. The luminescence signal was quantified using a ViewLux plate reader (Perkin Elmer, Shelton, CT).
# % is set by controls: 0 for no effect and ±100 for the full control effect; potency is the fitted concentration of half-maximal effect.
Compound,"activity change, negative = inhibition",Potency
O=C(O)c1cccc(N(Cc2cccnc2)c2ccc(OC(F)F)c(OC(F)F)c2)c1,-0.251%,–
CC(C)(C)c1cc(CCC(=O)OCC(COC(=O)CCc2cc(C(C)(C)C)c(O)c(C(C)(C)C)c2)(COC(=O)CCc2cc(C(C)(C)C)c(O)c(C(C)(C)C)c2)COC(=O)CCc2cc(C(C)(C)C)c(O)c(C(C)(C)C)c2)cc(C(C)(C)C)c1O,5.07% [at 42.5 µM],–
CN1CCN(C2=Nc3cc(Cl)ccc3Nc3ccccc32)CC1,-0.232% [at 42.5 µM],–
CC(C)CC=O,3.98%,–
Cn1c(N)nc2nc[nH]c2c1=O,-23.2%,–
CNS(=O)(=O)Cc1ccc2[nH]cc(CCN(C)C)c2c1,-1.13% [at 42.5 µM],–
Cc1ccccc1N=Nc1ccc(N=Nc2c(O)ccc3ccccc23)c(C)c1,-11.2% [at 42.5 µM],–
C[C@@H](C1=C(CCN(C)C)Cc2ccccc21)c1ccccn1,-0.383% [at 42.5 µM],–
Cc1ccc(C(=O)C(C)CN2CCCCC2)cc1 (stereo not given),7.73% [at 42.5 µM],–
CN(C)C/C=C(/c1ccc(Br)cc1)c1cccnc1,-1.99% [at 42.5 µM],–
O=C=NC1CCC(CC2CCC(N=C=O)CC2)CC1 (stereo not given),-1.48%,–
N[C@H]1C(O)O[C@H](CO)[C@H](O)[C@@H]1O (stereo not given in full),2.39%,–
Nc1ccc(C(=O)Nc2ccccc2N)cc1,–,2.98 µM (active)
NC[C@H]1O[C@H](O[C@H]2[C@H](O)[C@@H](O[C@H]3O[C@H](CO)[C@@H](O)[C@H](N)[C@H]3O)[C@H](N)C[C@@H]2N)[C@H](O)[C@@H](O)[C@@H]1O,-0.959% [at 8.39 µM],–
O=c1c2ccccc2nnn1CCl,-11.6%,–
CCCCCCCCCCCCCCC1CO1 (stereo not given),8.04%,–
CCCCCCCCCCCCCCCC(=O)OC/C=C(C)/C=C/C=C(C)/C=C/C1=C(C)CCCC1(C)C,1.09%,–
CC[C@H](C)[C@H](N)C(=O)O,-5.9% [at 42.5 µM],–
ClC(Cl)(Cl)c1ccc(C(Cl)(Cl)Cl)cc1,-2.05%,–
C#CCOC(=O)[C@@H](C)Oc1ccc(Oc2ncc(Cl)cc2F)cc1,2.23%,–

Compound,"activity change, negative = inhibition",Potency
C=C(C)C(=O)OC(C)C,2.86%,–
c1ccc(CNCc2ccccc2)cc1,-16.5%,–
O=C(O)Cc1sc(-c2ccccc2)nc1-c1ccc(Cl)cc1,6.44% [at 42.5 µM],–
CC1=CCC(C(C)C)C=C1 (stereo not given),-0.709%,–
CC(C)c1ccc2c(C(C)C)cc(C(C)C)c(S(=O)(=O)O)c2c1,3.1%,–
N#CCCNCCC#N,8.44%,–
CC(=O)/C(C)=C/C1C(C)=CCCC1(C)C (stereo not given),2.8%,–
CC(C)(C)c1ccc(S)cc1,1.71%,–
Cc1ccc(C(N)=O)cc1N,3.31%,–
O=C(O)COC(=O)Cc1ccccc1Nc1c(Cl)cccc1Cl,14.4% [at 42.5 µM],–
O=C(c1ccccc1)c1ccc2n1CCC2C(=O)O (stereo not given),–,7.5 µM (active)
CCN(CC)CCOC(=O)C1(c2ccccc2)CCCC1,-4.75% [at 42.5 µM],–
CC(=O)c1c(C)c([N+](=O)[O-])c(C(C)(C)C)c([N+](=O)[O-])c1C,-5.79%,–
COC(Cc1ccccc1)OC,4.63%,–
CCCCCCCCCCCCC(=O)O,-4.27%,–
CCOc1ccc2[nH]cc(C(=O)NCc3ccccc3)c(=O)c2n1,-8.44%,–
Cc1nc2ccccc2n1Cc1ccc(Cl)cc1,2.22% [at 42.5 µM],–
Oc1ccc(C(O)CNCCCCCCNCC(O)c2ccc(O)c(O)c2)cc1O (stereo not given),0.428% [at 42.5 µM],–
CCOC(=S)SSC(=S)OCC,4.37%,–
N#Cc1c(F)cccc1F,2.05%,–

# Reference: PubChem BioAssay (Tox21)
